Reference: ChEMBL document CHEMBL2218924, “A broad activity screen in support of a chemogenomic map for kinase signalling research and drug discovery” (Biochem J, 2013)

Key:
[1] = target: T1, Ephrin type-A receptor 3 (Homo sapiens) (UniProt P29320); conditions: at 10 µM
T1 sequence (whole entry): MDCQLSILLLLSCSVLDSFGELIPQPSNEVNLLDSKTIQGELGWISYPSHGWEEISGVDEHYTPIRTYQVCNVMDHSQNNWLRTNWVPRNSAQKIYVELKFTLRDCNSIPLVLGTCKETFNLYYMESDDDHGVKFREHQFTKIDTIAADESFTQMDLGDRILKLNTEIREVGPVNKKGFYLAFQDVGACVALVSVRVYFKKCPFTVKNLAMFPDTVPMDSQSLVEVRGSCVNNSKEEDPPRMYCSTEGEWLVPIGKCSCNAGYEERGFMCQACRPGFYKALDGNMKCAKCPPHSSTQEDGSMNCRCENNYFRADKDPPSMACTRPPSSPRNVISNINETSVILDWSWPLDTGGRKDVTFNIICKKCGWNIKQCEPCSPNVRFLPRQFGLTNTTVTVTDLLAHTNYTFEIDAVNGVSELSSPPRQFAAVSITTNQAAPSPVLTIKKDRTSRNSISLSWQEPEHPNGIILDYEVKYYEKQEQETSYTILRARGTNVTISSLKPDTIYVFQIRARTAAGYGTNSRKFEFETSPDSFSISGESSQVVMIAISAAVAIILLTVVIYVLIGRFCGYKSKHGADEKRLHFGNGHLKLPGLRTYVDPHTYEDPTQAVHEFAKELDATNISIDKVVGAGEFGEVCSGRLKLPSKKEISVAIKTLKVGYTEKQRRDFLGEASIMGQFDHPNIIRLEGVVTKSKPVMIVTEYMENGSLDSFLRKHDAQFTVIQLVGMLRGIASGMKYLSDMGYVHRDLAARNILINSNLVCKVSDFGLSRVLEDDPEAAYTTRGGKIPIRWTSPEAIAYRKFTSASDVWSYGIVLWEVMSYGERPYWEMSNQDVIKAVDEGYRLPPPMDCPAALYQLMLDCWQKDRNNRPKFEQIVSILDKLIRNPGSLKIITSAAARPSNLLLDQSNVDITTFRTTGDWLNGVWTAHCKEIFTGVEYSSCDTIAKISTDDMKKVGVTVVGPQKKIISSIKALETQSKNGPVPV

[2] = target: Ephrin type-A receptor 4 (Homo sapiens) (UniProt P54764); conditions: at 1 µM
[3] = target: Ephrin type-A receptor 4 (Homo sapiens) (UniProt P54764); conditions: at 10 µM
[4] = target: Ephrin type-A receptor 5 (Homo sapiens) (UniProt P54756); conditions: at 1 µM
[5] = target: Ephrin type-A receptor 5 (Homo sapiens) (UniProt P54756); conditions: at 10 µM
[6] = target: Ephrin type-A receptor 7 (Homo sapiens) (UniProt Q15375); conditions: at 1 µM
[7] = target: Ephrin type-A receptor 7 (Homo sapiens) (UniProt Q15375); conditions: at 10 µM
[8] = target: T2, Ephrin type-A receptor 8 (Homo sapiens) (UniProt P29322); conditions: at 1 µM
T2 sequence (whole entry): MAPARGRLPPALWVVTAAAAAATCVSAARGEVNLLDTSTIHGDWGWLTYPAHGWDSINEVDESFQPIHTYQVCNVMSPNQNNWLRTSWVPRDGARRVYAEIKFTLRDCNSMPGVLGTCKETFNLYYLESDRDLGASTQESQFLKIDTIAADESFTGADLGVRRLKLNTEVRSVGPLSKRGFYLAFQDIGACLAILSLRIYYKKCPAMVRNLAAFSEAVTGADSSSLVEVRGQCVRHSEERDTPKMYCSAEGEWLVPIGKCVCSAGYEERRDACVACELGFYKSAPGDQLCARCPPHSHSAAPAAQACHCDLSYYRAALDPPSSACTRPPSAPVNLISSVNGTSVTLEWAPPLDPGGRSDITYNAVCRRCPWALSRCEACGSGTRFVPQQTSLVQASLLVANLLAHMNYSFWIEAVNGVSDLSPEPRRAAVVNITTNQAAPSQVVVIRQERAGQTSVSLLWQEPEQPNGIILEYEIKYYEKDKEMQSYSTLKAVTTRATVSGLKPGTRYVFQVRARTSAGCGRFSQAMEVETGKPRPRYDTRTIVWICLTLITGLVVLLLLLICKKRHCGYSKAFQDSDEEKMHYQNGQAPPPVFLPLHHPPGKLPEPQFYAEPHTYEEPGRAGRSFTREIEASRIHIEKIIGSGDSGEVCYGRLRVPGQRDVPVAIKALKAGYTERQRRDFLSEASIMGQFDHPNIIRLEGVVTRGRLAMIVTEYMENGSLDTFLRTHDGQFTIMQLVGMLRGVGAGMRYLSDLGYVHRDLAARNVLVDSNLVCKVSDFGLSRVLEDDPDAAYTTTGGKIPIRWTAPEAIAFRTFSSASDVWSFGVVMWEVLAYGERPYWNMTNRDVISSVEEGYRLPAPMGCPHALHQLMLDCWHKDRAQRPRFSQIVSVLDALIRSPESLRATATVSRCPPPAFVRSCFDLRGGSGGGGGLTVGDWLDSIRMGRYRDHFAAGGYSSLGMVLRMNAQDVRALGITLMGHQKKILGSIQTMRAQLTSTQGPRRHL

[9] = target: T2, Ephrin type-A receptor 8 (Homo sapiens); conditions: at 10 µM
[10] = target: T3, Ephrin type-B receptor 1 (Homo sapiens) (UniProt P54762); conditions: at 1 µM
T3 sequence (whole entry): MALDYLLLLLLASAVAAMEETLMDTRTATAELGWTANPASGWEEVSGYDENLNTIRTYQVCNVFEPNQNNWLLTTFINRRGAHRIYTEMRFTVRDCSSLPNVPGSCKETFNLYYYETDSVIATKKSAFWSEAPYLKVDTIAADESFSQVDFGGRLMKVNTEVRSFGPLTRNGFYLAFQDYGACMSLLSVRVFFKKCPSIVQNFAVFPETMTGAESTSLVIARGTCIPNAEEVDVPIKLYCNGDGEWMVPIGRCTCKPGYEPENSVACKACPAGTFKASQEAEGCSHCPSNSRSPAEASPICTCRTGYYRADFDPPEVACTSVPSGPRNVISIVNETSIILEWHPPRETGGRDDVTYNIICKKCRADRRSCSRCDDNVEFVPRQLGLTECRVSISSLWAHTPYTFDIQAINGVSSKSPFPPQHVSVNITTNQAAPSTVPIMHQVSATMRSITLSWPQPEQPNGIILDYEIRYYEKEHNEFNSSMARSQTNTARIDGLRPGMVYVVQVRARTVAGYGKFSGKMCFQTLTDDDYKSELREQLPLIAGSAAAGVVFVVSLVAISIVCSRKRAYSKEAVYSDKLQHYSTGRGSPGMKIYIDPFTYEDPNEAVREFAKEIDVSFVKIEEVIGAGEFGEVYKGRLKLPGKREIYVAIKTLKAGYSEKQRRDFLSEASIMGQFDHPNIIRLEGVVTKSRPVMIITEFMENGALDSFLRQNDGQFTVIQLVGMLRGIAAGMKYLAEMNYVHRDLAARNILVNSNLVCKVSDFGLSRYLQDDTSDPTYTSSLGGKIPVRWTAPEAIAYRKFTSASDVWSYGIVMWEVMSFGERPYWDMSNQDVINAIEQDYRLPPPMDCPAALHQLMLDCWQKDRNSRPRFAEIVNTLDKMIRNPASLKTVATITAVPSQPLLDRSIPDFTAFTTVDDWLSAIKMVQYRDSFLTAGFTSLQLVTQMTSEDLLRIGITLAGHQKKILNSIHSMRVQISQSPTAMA

[11] = target: T3, Ephrin type-B receptor 1 (Homo sapiens); conditions: at 10 µM
[12] = target: T4, Ephrin type-B receptor 2 (Homo sapiens) (UniProt P29323); conditions: at 1 µM
T4 sequence (whole entry): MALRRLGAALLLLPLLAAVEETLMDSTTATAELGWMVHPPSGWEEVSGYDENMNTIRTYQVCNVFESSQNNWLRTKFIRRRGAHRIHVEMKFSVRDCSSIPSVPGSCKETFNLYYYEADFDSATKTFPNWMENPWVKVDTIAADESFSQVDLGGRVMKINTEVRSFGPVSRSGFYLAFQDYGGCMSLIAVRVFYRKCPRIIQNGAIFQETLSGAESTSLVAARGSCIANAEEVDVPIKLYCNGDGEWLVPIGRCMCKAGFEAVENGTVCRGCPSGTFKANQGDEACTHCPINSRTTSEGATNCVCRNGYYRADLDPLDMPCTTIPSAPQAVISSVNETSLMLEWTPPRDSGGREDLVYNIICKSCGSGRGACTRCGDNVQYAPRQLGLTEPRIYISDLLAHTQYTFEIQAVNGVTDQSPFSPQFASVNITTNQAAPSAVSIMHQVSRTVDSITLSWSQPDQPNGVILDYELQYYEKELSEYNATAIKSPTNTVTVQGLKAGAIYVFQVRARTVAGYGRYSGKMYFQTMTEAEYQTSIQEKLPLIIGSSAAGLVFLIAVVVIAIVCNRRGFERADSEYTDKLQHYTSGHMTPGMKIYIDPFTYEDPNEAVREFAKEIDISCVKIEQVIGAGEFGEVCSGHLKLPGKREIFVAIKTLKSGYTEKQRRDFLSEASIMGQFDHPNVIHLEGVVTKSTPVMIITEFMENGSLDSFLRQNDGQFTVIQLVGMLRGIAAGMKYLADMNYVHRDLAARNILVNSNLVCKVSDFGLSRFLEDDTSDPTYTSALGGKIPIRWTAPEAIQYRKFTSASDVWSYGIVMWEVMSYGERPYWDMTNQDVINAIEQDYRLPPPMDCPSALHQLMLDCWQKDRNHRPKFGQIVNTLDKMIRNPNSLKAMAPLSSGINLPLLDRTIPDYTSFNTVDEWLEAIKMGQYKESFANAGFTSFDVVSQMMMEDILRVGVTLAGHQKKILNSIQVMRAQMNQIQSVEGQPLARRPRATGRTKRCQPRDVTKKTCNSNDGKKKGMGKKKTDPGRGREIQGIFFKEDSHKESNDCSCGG

[13] = target: T4, Ephrin type-B receptor 2 (Homo sapiens); conditions: at 10 µM
[14] = target: T5, Ephrin type-B receptor 3 (Homo sapiens) (UniProt P54753); conditions: at 1 µM
T5 sequence (whole entry): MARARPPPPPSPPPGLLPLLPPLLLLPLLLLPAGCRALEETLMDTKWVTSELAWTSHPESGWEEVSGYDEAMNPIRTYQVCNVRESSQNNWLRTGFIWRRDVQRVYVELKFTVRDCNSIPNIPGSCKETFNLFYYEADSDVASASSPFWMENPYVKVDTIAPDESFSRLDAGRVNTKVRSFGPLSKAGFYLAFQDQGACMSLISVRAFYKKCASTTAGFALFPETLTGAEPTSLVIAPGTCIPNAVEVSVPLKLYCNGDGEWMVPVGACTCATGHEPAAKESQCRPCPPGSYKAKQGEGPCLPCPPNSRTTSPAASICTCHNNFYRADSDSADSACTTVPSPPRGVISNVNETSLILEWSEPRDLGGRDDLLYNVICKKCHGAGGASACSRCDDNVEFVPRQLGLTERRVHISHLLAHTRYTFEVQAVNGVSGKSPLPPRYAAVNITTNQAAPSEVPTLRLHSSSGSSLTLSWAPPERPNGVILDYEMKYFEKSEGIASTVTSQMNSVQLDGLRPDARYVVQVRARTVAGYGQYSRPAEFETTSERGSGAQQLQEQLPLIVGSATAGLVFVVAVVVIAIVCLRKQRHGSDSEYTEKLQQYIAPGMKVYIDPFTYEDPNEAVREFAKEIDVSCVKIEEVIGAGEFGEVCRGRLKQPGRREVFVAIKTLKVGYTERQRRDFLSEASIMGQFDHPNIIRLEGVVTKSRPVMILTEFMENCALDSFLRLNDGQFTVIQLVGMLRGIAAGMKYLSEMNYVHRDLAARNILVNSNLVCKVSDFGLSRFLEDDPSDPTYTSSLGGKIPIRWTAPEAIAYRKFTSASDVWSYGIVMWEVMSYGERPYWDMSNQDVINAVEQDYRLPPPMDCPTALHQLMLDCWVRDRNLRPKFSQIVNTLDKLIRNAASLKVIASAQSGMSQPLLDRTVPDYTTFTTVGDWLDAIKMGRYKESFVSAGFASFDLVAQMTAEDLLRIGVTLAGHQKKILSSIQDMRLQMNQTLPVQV

[15] = target: T5, Ephrin type-B receptor 3 (Homo sapiens); conditions: at 10 µM
[16] = target: T6, Ephrin type-B receptor 4 (Homo sapiens) (UniProt P54760); conditions: at 1 µM
T6 sequence (whole entry): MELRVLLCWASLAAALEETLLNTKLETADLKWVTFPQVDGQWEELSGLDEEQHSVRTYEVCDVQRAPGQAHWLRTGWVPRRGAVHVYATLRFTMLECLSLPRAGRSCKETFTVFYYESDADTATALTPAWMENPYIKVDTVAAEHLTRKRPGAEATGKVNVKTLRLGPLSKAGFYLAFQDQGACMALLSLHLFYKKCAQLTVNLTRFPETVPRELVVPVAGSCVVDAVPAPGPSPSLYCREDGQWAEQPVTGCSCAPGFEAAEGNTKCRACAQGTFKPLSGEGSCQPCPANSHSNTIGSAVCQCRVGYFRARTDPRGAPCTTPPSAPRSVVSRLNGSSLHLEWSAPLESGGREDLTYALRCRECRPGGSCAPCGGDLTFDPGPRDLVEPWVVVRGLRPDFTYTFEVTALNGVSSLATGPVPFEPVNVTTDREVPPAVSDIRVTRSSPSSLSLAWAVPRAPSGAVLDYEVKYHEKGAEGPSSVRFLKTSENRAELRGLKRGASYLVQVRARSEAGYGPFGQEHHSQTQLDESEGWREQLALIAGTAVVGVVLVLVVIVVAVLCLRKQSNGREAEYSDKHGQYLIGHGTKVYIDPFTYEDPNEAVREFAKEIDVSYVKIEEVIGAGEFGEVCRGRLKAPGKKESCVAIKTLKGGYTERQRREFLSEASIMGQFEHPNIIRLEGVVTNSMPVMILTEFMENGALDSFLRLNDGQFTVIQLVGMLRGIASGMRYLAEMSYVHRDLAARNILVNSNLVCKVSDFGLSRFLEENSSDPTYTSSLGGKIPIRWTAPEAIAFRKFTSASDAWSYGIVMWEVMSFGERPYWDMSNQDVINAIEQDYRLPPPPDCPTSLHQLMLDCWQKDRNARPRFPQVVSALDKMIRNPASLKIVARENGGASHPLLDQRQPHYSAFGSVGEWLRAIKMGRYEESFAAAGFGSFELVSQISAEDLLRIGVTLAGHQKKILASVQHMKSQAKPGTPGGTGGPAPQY

[17] = target: T6, Ephrin type-B receptor 4 (Homo sapiens); conditions: at 10 µM
[18] = target: Receptor tyrosine-protein kinase erbB-4 (Homo sapiens) (UniProt Q15303); conditions: at 1 µM
[19] = target: Receptor tyrosine-protein kinase erbB-4 (Homo sapiens) (UniProt Q15303); conditions: at 10 µM
[20] = target: Focal adhesion kinase 1 (Homo sapiens) (UniProt Q05397); conditions: at 1 µM

Ephrin type-A receptor 4 (Homo sapiens), sequence (P54764 whole entry): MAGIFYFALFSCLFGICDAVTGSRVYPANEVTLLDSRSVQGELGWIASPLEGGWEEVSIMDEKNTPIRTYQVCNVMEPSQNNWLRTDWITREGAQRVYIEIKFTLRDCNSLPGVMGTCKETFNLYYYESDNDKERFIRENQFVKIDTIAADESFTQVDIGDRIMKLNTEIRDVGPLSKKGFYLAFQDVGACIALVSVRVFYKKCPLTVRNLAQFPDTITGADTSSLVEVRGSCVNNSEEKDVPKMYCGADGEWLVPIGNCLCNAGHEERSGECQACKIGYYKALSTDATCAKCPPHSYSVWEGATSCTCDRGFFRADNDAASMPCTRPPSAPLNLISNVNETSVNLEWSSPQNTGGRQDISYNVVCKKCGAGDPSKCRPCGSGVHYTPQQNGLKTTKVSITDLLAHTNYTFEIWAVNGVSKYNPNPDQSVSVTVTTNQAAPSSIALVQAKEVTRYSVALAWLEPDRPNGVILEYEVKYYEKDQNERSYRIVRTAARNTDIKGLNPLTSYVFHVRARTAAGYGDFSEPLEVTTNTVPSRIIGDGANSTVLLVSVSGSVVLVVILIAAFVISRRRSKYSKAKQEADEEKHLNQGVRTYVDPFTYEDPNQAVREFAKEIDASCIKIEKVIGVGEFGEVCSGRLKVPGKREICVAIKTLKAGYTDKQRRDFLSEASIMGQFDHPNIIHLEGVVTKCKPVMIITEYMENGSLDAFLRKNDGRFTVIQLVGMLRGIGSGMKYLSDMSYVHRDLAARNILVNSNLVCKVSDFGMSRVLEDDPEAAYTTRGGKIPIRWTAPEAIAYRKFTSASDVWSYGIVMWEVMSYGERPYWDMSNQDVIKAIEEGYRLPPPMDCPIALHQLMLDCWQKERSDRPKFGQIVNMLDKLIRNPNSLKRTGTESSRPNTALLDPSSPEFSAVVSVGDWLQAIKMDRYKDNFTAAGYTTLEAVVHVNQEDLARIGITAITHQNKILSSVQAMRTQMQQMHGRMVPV
Receptor tyrosine-protein kinase erbB-4 (Homo sapiens), sequence (Q15303 whole entry): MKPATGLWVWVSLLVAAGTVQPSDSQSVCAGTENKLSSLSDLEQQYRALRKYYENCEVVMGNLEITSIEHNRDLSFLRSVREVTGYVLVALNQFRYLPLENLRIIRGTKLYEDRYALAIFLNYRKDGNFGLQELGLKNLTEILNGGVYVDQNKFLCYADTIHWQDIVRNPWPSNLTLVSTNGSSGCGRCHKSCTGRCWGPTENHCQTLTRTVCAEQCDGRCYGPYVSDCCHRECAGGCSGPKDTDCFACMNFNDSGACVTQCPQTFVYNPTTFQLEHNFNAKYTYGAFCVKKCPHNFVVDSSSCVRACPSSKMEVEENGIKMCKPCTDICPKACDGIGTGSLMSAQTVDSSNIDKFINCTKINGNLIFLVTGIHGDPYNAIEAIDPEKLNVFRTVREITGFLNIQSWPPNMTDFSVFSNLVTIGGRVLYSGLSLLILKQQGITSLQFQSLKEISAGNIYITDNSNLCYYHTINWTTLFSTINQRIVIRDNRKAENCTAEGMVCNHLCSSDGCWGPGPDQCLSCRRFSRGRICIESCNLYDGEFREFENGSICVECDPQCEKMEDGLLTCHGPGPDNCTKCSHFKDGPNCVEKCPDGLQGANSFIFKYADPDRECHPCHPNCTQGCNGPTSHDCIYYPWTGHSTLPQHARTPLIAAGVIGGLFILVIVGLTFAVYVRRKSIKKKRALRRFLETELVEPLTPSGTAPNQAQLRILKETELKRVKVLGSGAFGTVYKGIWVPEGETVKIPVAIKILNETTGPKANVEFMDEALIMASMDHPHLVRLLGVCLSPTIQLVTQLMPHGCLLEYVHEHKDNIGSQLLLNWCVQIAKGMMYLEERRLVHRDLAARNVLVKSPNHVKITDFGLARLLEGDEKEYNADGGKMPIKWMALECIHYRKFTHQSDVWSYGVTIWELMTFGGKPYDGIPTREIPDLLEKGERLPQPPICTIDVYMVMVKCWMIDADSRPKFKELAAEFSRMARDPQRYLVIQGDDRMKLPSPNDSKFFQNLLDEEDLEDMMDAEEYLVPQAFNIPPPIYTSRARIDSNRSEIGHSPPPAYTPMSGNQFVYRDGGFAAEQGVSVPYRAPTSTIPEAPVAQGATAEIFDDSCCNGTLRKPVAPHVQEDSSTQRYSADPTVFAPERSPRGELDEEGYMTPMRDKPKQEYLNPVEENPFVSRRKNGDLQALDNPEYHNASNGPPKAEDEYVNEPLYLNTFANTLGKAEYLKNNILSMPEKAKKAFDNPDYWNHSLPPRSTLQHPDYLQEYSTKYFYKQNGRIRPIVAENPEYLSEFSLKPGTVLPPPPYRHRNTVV
Ephrin type-A receptor 7 (Homo sapiens), sequence (Q15375 28-998 limits assumed): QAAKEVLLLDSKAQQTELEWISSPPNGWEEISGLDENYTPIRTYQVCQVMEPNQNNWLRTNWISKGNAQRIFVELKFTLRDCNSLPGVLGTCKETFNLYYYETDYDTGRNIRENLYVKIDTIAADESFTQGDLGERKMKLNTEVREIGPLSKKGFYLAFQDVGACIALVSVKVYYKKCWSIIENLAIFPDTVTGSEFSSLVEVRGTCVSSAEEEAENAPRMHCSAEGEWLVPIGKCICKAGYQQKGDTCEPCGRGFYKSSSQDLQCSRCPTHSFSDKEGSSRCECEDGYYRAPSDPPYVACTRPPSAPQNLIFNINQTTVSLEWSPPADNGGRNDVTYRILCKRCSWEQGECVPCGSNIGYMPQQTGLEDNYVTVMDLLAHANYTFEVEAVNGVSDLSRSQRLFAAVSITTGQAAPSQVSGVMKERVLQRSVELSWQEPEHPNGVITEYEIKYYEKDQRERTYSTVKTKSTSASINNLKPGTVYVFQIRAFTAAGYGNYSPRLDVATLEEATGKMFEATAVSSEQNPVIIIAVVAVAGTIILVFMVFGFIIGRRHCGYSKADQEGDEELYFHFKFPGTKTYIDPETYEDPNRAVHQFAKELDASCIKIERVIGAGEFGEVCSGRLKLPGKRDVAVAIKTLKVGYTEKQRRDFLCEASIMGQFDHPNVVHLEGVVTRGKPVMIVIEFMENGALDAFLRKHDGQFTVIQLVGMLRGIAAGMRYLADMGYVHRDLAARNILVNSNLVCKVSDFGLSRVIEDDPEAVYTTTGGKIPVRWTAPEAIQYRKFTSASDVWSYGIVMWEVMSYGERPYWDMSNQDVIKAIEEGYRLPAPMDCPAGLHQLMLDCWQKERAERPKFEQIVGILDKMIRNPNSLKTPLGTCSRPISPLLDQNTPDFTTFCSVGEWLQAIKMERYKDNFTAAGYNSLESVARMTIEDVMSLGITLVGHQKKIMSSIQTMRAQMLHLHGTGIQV
Ephrin type-A receptor 5 (Homo sapiens), sequence (P54756 whole entry): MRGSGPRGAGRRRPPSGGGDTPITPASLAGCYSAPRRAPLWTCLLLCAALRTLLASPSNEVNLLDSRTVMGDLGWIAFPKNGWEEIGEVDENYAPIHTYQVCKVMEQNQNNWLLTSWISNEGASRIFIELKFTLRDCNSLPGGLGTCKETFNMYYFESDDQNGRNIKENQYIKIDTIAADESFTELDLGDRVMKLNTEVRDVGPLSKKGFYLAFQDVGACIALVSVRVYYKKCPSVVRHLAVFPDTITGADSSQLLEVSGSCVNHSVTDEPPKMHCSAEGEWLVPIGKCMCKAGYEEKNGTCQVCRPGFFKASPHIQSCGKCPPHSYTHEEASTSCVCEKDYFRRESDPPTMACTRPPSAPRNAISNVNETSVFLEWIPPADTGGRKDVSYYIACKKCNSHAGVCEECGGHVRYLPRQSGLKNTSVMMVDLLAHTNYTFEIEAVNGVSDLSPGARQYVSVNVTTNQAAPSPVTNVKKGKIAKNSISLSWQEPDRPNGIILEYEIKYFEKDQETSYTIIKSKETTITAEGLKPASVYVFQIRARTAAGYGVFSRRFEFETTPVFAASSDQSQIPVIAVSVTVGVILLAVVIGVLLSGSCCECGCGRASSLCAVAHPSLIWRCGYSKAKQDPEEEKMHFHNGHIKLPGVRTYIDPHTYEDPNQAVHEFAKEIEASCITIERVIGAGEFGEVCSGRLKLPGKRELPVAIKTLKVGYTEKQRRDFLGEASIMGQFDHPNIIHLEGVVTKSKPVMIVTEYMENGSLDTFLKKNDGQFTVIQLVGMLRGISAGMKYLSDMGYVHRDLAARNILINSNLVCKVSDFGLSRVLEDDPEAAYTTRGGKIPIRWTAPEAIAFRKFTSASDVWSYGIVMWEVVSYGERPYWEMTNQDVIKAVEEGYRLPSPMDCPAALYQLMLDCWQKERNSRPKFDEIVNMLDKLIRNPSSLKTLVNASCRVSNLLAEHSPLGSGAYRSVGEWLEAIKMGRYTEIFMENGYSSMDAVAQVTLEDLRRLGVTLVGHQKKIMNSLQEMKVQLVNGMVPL

CCN(CC)CCCCN1c2ccccc2Oc2ccc(Cl)cc21
residual activity [1]: 97%
residual activity [2]: 116%
residual activity [3]: 100%
residual activity [4]: 108%
residual activity [5]: 113%
residual activity [6]: 105%
residual activity [7]: 103%
residual activity [8]: 98%
residual activity [9]: 114%
residual activity [10]: 100%
residual activity [11]: 117%
residual activity [12]: 122%
residual activity [13]: 121%
residual activity [14]: 106% (inactive)
residual activity [15]: 132%
residual activity [16]: 109%
residual activity [17]: 133%
residual activity [18]: 102%
residual activity [19]: 95%
residual activity [20]: 144%
